# Laboratory results as given in PubChem BioAssay (NCATS).
# Several values for one entry are separate records, joined by “and”; a condition that tells them apart may be missing. Equal entries are not always repeated. Inconclusive results are not listed. Where a call stands in place of a potency, no number is given. Some structures have more than one record in an assay (separate samples or runs), and their calls can disagree. Activity calls are given as the source filed them. Unless noted, the call rests on the fitted dose curve; in most records, active means well fitted curve in the direction sought with a large enough effect; inconclusive means small, poorly fitted or top-dose-only effect, or another doubt; inactive means no such curve, though single readings can be large; an effect the other way counts as inactive or inconclusive.
# How the values were obtained:
# [1] = molecular target: Alpha-galactosidase (Coffea arabica) (UniProt Q42656); assay: Counterscreen for Glucocerebrosidase Inhibitors: qHTS Assay for Coffee Bean alpha-Galactosidase at pH 4.5 (AID 957); further: series mostly up to about 77 µM
# Procedure, shortened: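 Fluorogenic qHTS at pH 4.5 (citrate buffer with Tween-20): 2 nM enzyme, 80 uM 4-MU-alpha-galactoside substrate, compound titrated 0.7 nM to 77 uM, 20 min room temperature. Glycine/NaOH stop; 4-MU read Ex 365/Em 440; Hill-equation AC50 against no-enzyme and enzyme controls.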
# [2] = molecular target: Pyruvate kinase PKM (Homo sapiens) (UniProt P14618); assay: qHTS Assay for Activators of Human Muscle Pyruvate Kinase (AID 954; active means well fitted curve in the direction sought with a large enough effect, not every such curve was filed as active)
# Procedure, shortened: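 Screening used highly purified human pyruvate kinase M2 under submaximal activity, with PEP at its Km and ADP below Km. After an hour at room temperature, ATP was read by luciferase luminescence.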
# [3] = Cell Viability - LYMP1-002 - Assay at 16 hr (AID 948); further: potency means the concentration at half of the fitted maximal effect
# Procedure, shortened: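 LYMP1-002 human lymphoblastoid cells, 2500/well, were treated with compounds for 16 hr at 37 C in complete medium. Viability was read as intracellular ATP by CellTiter-Glo luminescence, and AC50 was derived from a Hill fit to concentration-response data.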
# [4] = MultiTox-Fluor Cytotoxicity Assay - LYMP1-002 - Live Cells (AID 955);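 further: cells exposed to compound for 16 hours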; further: potency means the concentration at half of the fitted maximal effect
# Procedure, shortened: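 After 16 h compound exposure at 37 C, live LYMP1-002 lymphoblastoid cells (2500/well) were quantified by cleavage of cell-permeant GF-AFC substrate, read at 405/510 nm after 60 min. Concentration-response fitted with Hill equation for AC50.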
# [5] = MultiTox-Fluor Cytotoxicity Assay - LYMP1-003 - Dead Cells (AID 961); further: nearly all actives have a fitted effect of over 70% in size; further: potency means the concentration at half of the fitted maximal effect
# Procedure, shortened: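 Acute toxicity is scored as increased dead-cell protease activity in human lymphoblastoid LYMP1-003 cells after 16 h compound exposure in complete culture medium. Activity is normalized to DMSO basal and 15 uM tetraoctylammonium bromide as full response.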
# [6] = Cell Viability - LYMP1-003 - Assay at 24 hr (AID 963); further: potency means the concentration at half of the fitted maximal effect
# Procedure, shortened: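 Concentration-response qHTS: ATP loss measured by CellTiter-Glo luminescence after 24 h compound exposure at 37 C. Cells were LYMP1-003 human lymphoblastoid, 2500 per well. AC50 derived via standard Hill equation modeling.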
# [7] = Cell Viability - LYMP1-003 - Assay at 40 hr (AID 964); further: nearly all actives have a fitted effect of over 60% in size; further: potency means the concentration at half of the fitted maximal effect
# Procedure, shortened: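 Viability is taken as cellular ATP, read by CellTiter-Glo luminescence after 40 h of compound exposure at 37 C. Cells: human lymphoblastoid line LYMP1-003 at 2500/well; AC50 values derived by Hill-equation fitting of concentration-response data.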
# [8] = Cell Viability - LYMP2-013 (AID 970); further: nearly all actives have a fitted effect of over 55% in size; further: potency means the concentration at half of the fitted maximal effect
# Procedure, shortened: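 qHTS cytotoxicity: ATP-dependent luminescence (CellTiter-Glo, 30 min room temperature) read after 24 h compound exposure at 37 C of 2500 LYMP2-013 lymphoblastoid cells per well. Concentration-response fitted with Hill equation to give AC50.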
# [9] = Cell Viability - LYMP2-015 (AID 971); further: nearly all actives have a fitted effect of over 55% in size; further: potency means the concentration at half of the fitted maximal effect
# Procedure, shortened: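 Cytotoxicity readout: decrease in intracellular ATP (CellTiter-Glo luminescence) in 2500 LYMP2-015 lymphoblastoid cells/well after 24 h compound exposure at 37 C. Concentration-response data fitted with the standard Hill equation to give AC50.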
# [10] = Cell Viability - LYMP2-017 (AID 972); further: nearly all actives have a fitted effect of over 55% in size; further: potency means the concentration at half of the fitted maximal effect
# Procedure, shortened: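 CellTiter-Glo luminescence (cellular ATP, 30 min RT) measured cytotoxicity after 24 hr compound treatment at 37 C. Cells were a human lymphoblastoid line, LYMP2-017, plated at 2500/well and incubated 5 hr first; concentration-response fitted with Hill equation for AC50.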
# [11] = MultiTox-Fluor Cytotoxicity Assay - LYMP1-002 - Dead Cells (AID 960); further: nearly all actives have a fitted effect of over 60% in size
# Procedure, shortened: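 Dead-cell fluorescence (Ex/Em 485/520) after 16 h compound exposure at 37 C of LYMP1-002 lymphoblastoid cells in complete medium; AC50 by Hill equation, with data scaled between DMSO and 15 uM tetraoctylammonium bromide.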
# [12] = MultiTox-Fluor Cytotoxicity Assay - LYMP1-003 - Live Cells (AID 962);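 further: cells exposed to compound for 16 hours at 37 °C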; further: potency means the concentration at half of the fitted maximal effect
# Procedure, shortened: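 Live-cell protease activity (GF-AFC substrate, 405/510 nm, 60 min at room temperature) after 16 h, 37 C compound exposure of human lymphoblastoid LYMP1-003 cells; concentration-response fitted to the Hill equation for AC50.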
# [13] = Cell Viability - LYMP2-003 (AID 965);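 further: cells exposed to compounds for 24 h before reading; nearly all actives have a fitted effect of over 50% in size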; further: potency means the concentration at half of the fitted maximal effect
# Procedure, shortened: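 Human lymphoblastoid LYMP2-003 cells, 2500/well, exposed to compounds for 24 h at 37 C in complete medium. Viability read as intracellular ATP by CellTiter-Glo luminescence; AC50 from Hill-equation fits of qHTS concentration-response data.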
# [14] = Cell Viability - LYMP2-005 (AID 967); further: potency means the concentration at half of the fitted maximal effect
# Procedure, shortened: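 Human lymphoblastoid LYMP2-005 cells, 2,500 per well in complete medium, rested 5 h at 37C then compound-treated 24 h at 37C. Intracellular ATP read by CellTiter-Glo luminescence after 30 min at room temperature; AC50 from Hill-equation fits of concentration-response data.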
# [15] = Cell Viability - LYMP2-009 (AID 968); further: nearly all actives have a fitted effect of over 55% in size; further: potency means the concentration at half of the fitted maximal effect
# [16] = Cell Viability - LYMP2-011 (AID 969); further: nearly all actives have a fitted effect of over 60% in size; further: potency means the concentration at half of the fitted maximal effect
# Procedure, shortened: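 Cytotoxicity qHTS with ATP content as read-out: lymphoblastoid cells (2500/well) exposed to compound for 24 h at 37 C, then luciferase luminescence measured. Concentration-response data fitted with the standard Hill equation to give AC50.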
# [17] = Cell Viability - LYMP2-019 (AID 973); further: nearly all actives have a fitted effect of over 55% in size; further: potency means the concentration at half of the fitted maximal effect
# Procedure, shortened: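 AC50 values come from Hill-equation fits of luminescent intracellular ATP (CellTiter-Glo, 30 min, room temperature) following 24 h compound exposure at 37 C. Cells: LYMP2-019 lymphoblastoid line, 2500 per well, in complete culture medium.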
# [18] = Cell Viability - LYMP2-021 (AID 974); further: nearly all actives have a fitted effect of over 55% in size; further: potency means the concentration at half of the fitted maximal effect
# Procedure, shortened: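 AC50 values come from Hill-equation fits to CellTiter-Glo luminescence (ATP content), read after 24 hour compound exposure at 37 C of 2500 LYMP2-021 lymphoblastoid cells/well; tetraoctylammonium bromide as positive control.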
# [19] = Cell Viability - LYMP2-023 (AID 975); further: nearly all actives have a fitted effect of over 55% in size; further: potency means the concentration at half of the fitted maximal effect
# Procedure, shortened: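 Intracellular ATP, read by CellTiter-Glo luminescence, reports viability after 24 hr compound exposure at 37 C. 2500 lymphoblastoid cells/well (LYMP2-023) seeded 5 hr beforehand; Hill fits give AC50; positive control tetraoctylammonium bromide.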
# [20] = Cell Viability - LYMP2-004 (AID 966); further: nearly all actives have a fitted effect of over 65% in size; further: potency means the concentration at half of the fitted maximal effect
# Procedure, shortened: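 AC50 values come from Hill modelling of concentration-dependent loss of intracellular ATP, measured by CellTiter-Glo luminescence. Human LYMP2-004 lymphoblastoid cells (2500/well) were exposed to compound for 24 h at 37 C.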
# Sequence of Pyruvate kinase PKM (Homo sapiens) (P14618 whole entry, looked up): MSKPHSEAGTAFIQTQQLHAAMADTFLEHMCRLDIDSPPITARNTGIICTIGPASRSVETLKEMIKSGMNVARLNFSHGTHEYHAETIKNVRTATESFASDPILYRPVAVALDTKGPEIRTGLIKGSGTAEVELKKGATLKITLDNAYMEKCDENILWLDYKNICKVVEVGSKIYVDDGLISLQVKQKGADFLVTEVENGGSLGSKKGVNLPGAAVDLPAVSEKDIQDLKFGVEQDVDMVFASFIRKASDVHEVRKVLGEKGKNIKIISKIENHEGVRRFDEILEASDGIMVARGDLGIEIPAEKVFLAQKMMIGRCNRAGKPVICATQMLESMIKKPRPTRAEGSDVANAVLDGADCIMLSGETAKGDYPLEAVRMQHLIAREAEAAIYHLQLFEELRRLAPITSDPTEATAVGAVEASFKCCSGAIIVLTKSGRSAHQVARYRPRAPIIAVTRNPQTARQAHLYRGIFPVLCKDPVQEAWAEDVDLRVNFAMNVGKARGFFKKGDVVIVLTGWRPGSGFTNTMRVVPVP
# Sequence of Alpha-galactosidase (Coffea arabica) (Q42656 whole entry, looked up): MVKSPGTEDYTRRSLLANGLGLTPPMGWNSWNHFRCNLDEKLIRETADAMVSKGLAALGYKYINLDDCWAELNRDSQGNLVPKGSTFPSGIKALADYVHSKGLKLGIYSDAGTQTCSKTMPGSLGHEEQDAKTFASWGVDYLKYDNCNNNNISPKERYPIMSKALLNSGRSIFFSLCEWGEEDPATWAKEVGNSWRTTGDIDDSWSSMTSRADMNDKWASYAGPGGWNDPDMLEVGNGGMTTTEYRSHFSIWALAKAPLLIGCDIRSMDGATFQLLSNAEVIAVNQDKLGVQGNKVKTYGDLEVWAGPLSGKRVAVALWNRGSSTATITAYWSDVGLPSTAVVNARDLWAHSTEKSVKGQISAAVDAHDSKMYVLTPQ
compound,measurement,setting,value
COc1ccc(CN(CCN(C)C)c2ccccn2)cc1,outcome,[1],inactive
CN1[C@@H]2CC[C@H]1CC(OC(=O)c1cc(Cl)cc(Cl)c1)C2 (stereo partly drawn),outcome,[2],inactive
C[C@@H]1C[C@@H]([C@H](O)CC2CC(=O)NC(=O)C2)C(=O)[C@@H](C)C1,Potency,[3],inactive
same,Potency,[4],inactive
same,Potency,[5],50.1 µM (active) and inactive
same,Potency,[6],inactive
same,Potency,[7],2 µM (active) and inactive
same,Potency,[8],2 µM (active)
same,Potency,[9],2 µM (active) and 1 µM (active)
same,Potency,[10],1.58 µM (active)
O=C(O)CN(CCOCCOCCN(CC(=O)O)CC(=O)O)CC(=O)O,outcome,[1],inactive
c1ccc2nc(N3CCNCC3)ccc2c1,outcome,[2],inactive
NC(=O)CN1CCCC1=O,outcome,[2],inactive
COP(=O)(OC)OC=C(Cl)Cl,Potency,[3],inactive
same,Potency,[4],inactive
same,Potency,[11],inactive
same,Potency,[12],inactive
same,Potency,[6],inactive
same,Potency,[7],6.31 µM (active) and inactive
same,Potency,[13],inactive
same,Potency,[14],inactive
same,Potency,[15],inactive
same,Potency,[16],inactive
same,Potency,[8],inactive
same,Potency,[9],inactive
same,Potency,[10],inactive
same,Potency,[17],inactive
same,Potency,[18],inactive
same,Potency,[19],inactive
O=C(CCNNC(=O)c1ccncc1)NCc1ccccc1,outcome,[1],inactive
Cc1ccc(C(=O)Nc2ccc(S(=O)(=O)O)c3cc(S(=O)(=O)O)cc(S(=O)(=O)O)c23)cc1NC(=O)c1cccc(NC(=O)Nc2cccc(C(=O)Nc3cc(C(=O)Nc4ccc(S(=O)(=O)O)c5cc(S(=O)(=O)O)cc(S(=O)(=O)O)c45)ccc3C)c2)c1,outcome,[1],inactive
C[C@]12C=CC(=O)C=C1CC[C@H]1[C@@H]3C[C@@H](O)[C@](O)(C(=O)CO)[C@@]3(C)C[C@H](O)[C@@]12F,outcome,[1],inactive
OC(CN1CCC(Cc2ccc(F)cc2)CC1)c1ccc(Cl)cc1 (stereo not drawn),outcome,[1],inactive
Nc1c2c(nc3ccccc13)CCCC2,outcome,[1],inactive
COc1cc(C(=O)OCCCN2CCCN(CCCOC(=O)c3cc(OC)c(OC)c(OC)c3)CC2)cc(OC)c1OC,outcome,[1],inactive
CCN(CC)CCOCCOC(=O)C1(c2ccccc2)CCCC1,outcome,[1],inactive
NC(N)=NCCC[C@H](N)C(=O)O,outcome,[1],inactive
NCCc1cnc[nH]1,outcome,[1],inactive
Oc1c(Br)cc(Br)cc1Br,Potency,[3],inactive
same,Potency,[4],inactive
same,Potency,[11],inactive
same,Potency,[5],inactive
same,Potency,[12],inactive
same,Potency,[6],inactive
same,Potency,[7],inactive
same,Potency,[13],inactive
same,Potency,[20],inactive
same,Potency,[14],inactive
same,Potency,[15],inactive
same,Potency,[16],inactive
same,Potency,[8],inactive
same,Potency,[9],inactive
same,Potency,[10],inactive
same,Potency,[17],inactive
same,Potency,[18],inactive
same,Potency,[19],inactive
COc1ccc(C(=O)N2CCCC2=O)cc1,outcome,[2],inactive
same,outcome,[1],inactive
CN(C)C(=S)SSC(=S)N(C)C,Potency,[3],20 µM (active)
same,Potency,[4],10 µM (active)
same,Potency,[5],12.6 µM (active)
same,Potency,[12],50.1 µM (active)
same,Potency,[6],15.8 µM (active)
same,Potency,[13],0.251 µM (active)
same,Potency,[20],0.251 µM (active)
same,Potency,[14],0.501 µM (active)
same,Potency,[15],0.199 µM (active)
same,Potency,[16],0.316 µM (active)
same,Potency,[8],0.398 µM (active)
same,Potency,[9],251 nM (active)
same,Potency,[10],0.199 µM (active)
same,Potency,[17],0.199 µM (active)
same,Potency,[18],0.501 µM (active)
same,Potency,[19],0.316 µM (active)
CC1=C(CC(=O)O)c2cc(F)ccc2/C1=C\c1ccc(S(C)(=O)=O)cc1,outcome,[1],inactive
O=C(O)c1nn(Cc2ccc(Cl)cc2Cl)c2ccccc12,outcome,[2],inactive
CN(C(=O)CCCOc1ccc2[nH]c(=O)ccc2c1)C1CCCCC1,outcome,[1],inactive
Cc1ccc(N(CC2=NCCN2)c2cccc(O)c2)cc1,outcome,[1],inactive
CNC(=O)Oc1cccc2ccccc12,Potency,[3],inactive
same,Potency,[4],inactive
same,Potency,[11],inactive
same,Potency,[5],inactive
same,Potency,[12],inactive
same,Potency,[6],inactive
same,Potency,[13],inactive
same,Potency,[20],inactive
same,Potency,[14],inactive
same,Potency,[15],inactive
same,Potency,[16],inactive
same,Potency,[8],inactive
same,Potency,[9],inactive
same,Potency,[10],inactive
same,Potency,[17],inactive
same,Potency,[18],inactive
same,Potency,[19],inactive
COC(=O)C1=CCCN(C)C1,outcome,[2],inactive
same,outcome,[1],inactive
NC(N)=NC(=O)c1nc(Cl)c(N)nc1N,outcome,[1],inactive
CN1CCC(=C2c3ccccc3CC(=O)c3sccc32)CC1,outcome,[1],inactive
CCCC(C(=O)OCCN(CC)CC)(c1ccccc1)c1ccccc1,outcome,[1],inactive
OCc1cc(C(O)CNCCCCCCOCCCCc2ccccc2)ccc1O (stereo not drawn),outcome,[1],inactive
CC(C)(C)c1ccc(C(O)CCCN2CCC(C(O)(c3ccccc3)c3ccccc3)CC2)cc1 (stereo not drawn),outcome,[1],inactive
CCCCCCCCC(=O)NCc1ccc(O)c(OC)c1,outcome,[2],inactive
COC(=O)C1=C(C)NC(C)=C(C(=O)OC)C1c1ccccc1[N+](=O)[O-],Potency,[4],31.6 µM (active)
same,outcome,[1],inactive
same,Potency,[5],50.1 µM (active)
same,Potency,[6],50.1 µM (active)
same,Potency,[7],39.8 µM (active)
same,Potency,[13],50.1 µM (active)
same,Potency,[20],31.6 µM (active)
same,Potency,[10],50.1 µM (active)
same,Potency,[17],79.4 µM (active)
CCOC(=O)C(C)(C)Oc1ccc(Cl)cc1,outcome,[1],inactive
